# From PubChem BioAssay AID1159571 (Broad Institute, 2015)
# Entries with a potency or affinity are not part of this list. Calls of active or inactive are those of the source. The rule behind the calls is not given here.
# Assay: P. falciparum ATP4 D1247Y mutant growth inhibitors, dose response, NITD609-resistant line, SYBR Green, dry powder (AID 1159571)
# Details: series mostly up to 19.5 µM
row,Structure (SMILES),outcome
1,O=C(NC[C@@H]1CC[C@H]2[C@H](CN2Cc2cc(-c3ccccc3)on2)O1)c1ccc2c(c1)OCO2,inactive
2,COc1cccc(C#Cc2ccc([C@H]3[C@@H](CO)N(C(=O)c4ccccn4)[C@H]3C#N)cc2)c1,inactive
3,C[C@@H]1CN([C@H](C)CO)C(=O)c2cccc(NC(=O)c3ccc(-c4nccs4)cc3)c2O[C@H]1CN(C)Cc1ccc(C(F)(F)F)cc1,inactive
4,COc1ccc(S(=O)(=O)Nc2ccc3c(c2)CC(=O)N([C@@H](C)CO)C[C@H](C)[C@H](CN(C)S(=O)(=O)c2ccc(OC)cc2)O3)cc1,inactive
5,Cc1ccccc1-c1ccccc1[C@H]1[C@@H](C#N)N(C(=O)c2ccccc2)[C@@H]1CO,inactive
